# Source: PubChem
# CHX counter: counter-screen hit for Shiga toxin inhibitors, cycloheximide; cell reporter, cycloheximide protein synthesis inhibition counterscreen; max response, %; 12% of 300,000 active; AID 2314; in the data active = max response mostly above about 13%, no sharp cut-off; inactive = mostly below about 14%; note: read at 38.3 µM for the half of the compounds with a filed dose; 0% is about no effect
# Shiga toxin inh: inhibitors of Shiga toxin in Vero cells | 9.2% of 290,000 active | inhibition, % at 38.7 µM | Vero cells, Shiga toxin protein synthesis inhibition reporter; in the data active = inhibition mostly above about 28%, no sharp cut-off; inactive = mostly below about 43%; note: 0% is about no effect
# Pf growth 48h: P. falciparum growth inhibition at 48 hours (one generation). 5.9% of 310,000 active. Potency, µM (titrated, usually from 28.7 µM), for inactives: at the highest dose activity change, negative = inhibition, most hits filed as inhibitors. AID 504832. P. falciparum luciferase growth in erythrocytes, 48 h; note: potency is the fitted concentration of half-maximal effect; % is set by controls: 0 for no effect and ±100 for the full control effect
#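 A one-generation exposure of luciferase-tagged malaria parasites in RPMI 1640/Albumax erythrocyte culture, 37 C and 5% CO2. Inhibition is inferred from decreased luminescence after adding detection reagent.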
# Pf growth 96h: P. falciparum growth inhibition at 96 hours; P. falciparum luciferase reporter growth, 96 h; Potency, µM (top dose mostly 28.7 µM), without a hit: at the highest dose activity change, negative = inhibition, hits mostly inhibitors; 6.9% of 320,000 active; AID 504834; note: potency is the fitted concentration of half-maximal effect; % is set by controls: 0 for no effect and ±100 for the full control effect
#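 Two-generation exposure (96 h) targets delayed-death phenotype. Reporter parasites carrying integrated firefly luciferase, in red cells at 2% hematocrit and 0.05% parasitemia final, kept at 37 C, 5% CO2; luminescence loss indicates inhibition.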
# The depositor's hits bear a star; ? = inconclusive; . = not tested or not shown. Sampled rows, rich in hits. Any-hit rate of the full collection: about 21%. Unless noted, calls come from the whole dose curve; as a rule, active = well fitted inhibition curve with a large enough effect; inconclusive = small, poorly fitted or top-dose-only effect, or another doubt; inactive = no such curve, though single readings can be large or run the other way.
SMILES,CHX counter,Shiga toxin inh,Pf growth 48h,Pf growth 96h
COc1cccc(N2C(N)=NC(N)=NC2(C)C)c1,1,-9,0.13µM*,-19%
O=C(CCNS(=O)(=O)c1ccccc1)NNC(=O)COc1ccc(Cl)cc1,.,.,-28%,6%
CCOC(=O)c1cc(C(C)=O)c(=O)[nH]c1C,8,30,18%,34%
COc1cccc(N(CC(=O)NC2CCCCC2)C(=O)CCC(=O)Nc2nccs2)c1,3,14,?,12µM*
CC(C)C1C(=O)O[C@@H]2CCN3CC=C(COC(=O)[C@](C)(O)[C@]1(C)O)[C@H]23 (stereo partly drawn),-3,9,.,.
O=[N+]([O-])c1ccc(-c2nnc(S)n2-c2ccccc2)cc1,28*,.,97%,-32%
Oc1cccc(/C=N/Nc2cccc3cccnc23)c1,44*,123*,-22%,224%
O=C(/C=C/c1ccccc1Cl)Nc1ccc2c(c1)C(=O)NC2=O,16,58*,12%,21%
CNCCCOc1cccc(OC(C)C)c1,19*,141*,16%,.
Cc1cc(C)nc(N2CCC(C(=O)NCc3cccc(C(F)(F)F)c3)CC2)n1,1,-12,2%,2.1µM*
O=C(CN1C(=O)NC2(CCOc3ccccc32)C1=O)c1ccc[nH]1 (stereo not drawn),.,.,1%,17%
O=c1c2ccccc2c(-c2ccc(O)cc2)nn1-c1cccc(C(F)(F)F)c1,-5,-5,9.3µM*,?
CC1CCCCN1C(=O)Cn1cc(/C=C2/C(=O)Nc3ccccc32)c2ccccc21 (stereo not drawn),6,17,?,?
CN(C)c1ccc(C(=S)Nc2ccccc2)cc1,89*,128*,181%,-10%
CCCCSc1ccc2nc(-c3ccc(C#N)cc3)cn2c1,58*,58,18%,-25%
COC(=O)CCSCc1cn2cc(Cl)ccc2n1,16*,23,15%,18%
Cc1c(C(=O)OCC(C)(C)CN(C)C)oc2ccccc12,44*,87*,52%,30%
COc1ccc(N2CCN(C(=O)CCCCn3c(=O)[nH]c4ccsc4c3=O)CC2)cc1,5,-14,0%,14%
CC(C)NC(NC(=O)/C=C/c1ccccc1)C(Cl)(Cl)Cl (stereo not drawn),1,-20,2%,1µM*
Cc1ccc(Nc2nc(-c3cccnc3)cs2)cc1C,51*,96*,-33%,?
C=CCNCc1ccccc1[N+](=O)[O-],.,.,27%,56%
C/C(=N\N1CCN(Cc2ccccc2)CC1)c1ccco1,15,53*,27%,0%
O=C(c1cc(-c2ccc(Cl)cc2)n[nH]1)N1CCc2ccccc2C1,-5,-4,5%,10%
CC1(C)Cc2ccccc2-c2nc(NCCCO)n(-c3ccccc3)c(=O)c21,-1,36,?,?
COc1cccc(CNS(=O)(=O)c2ccc3c(c2)N(C(C)=O)CCO3)c1,-2,5,10%,?
SMILES,CHX counter,Shiga toxin inh,Pf growth 48h,Pf growth 96h
O=C(O)Cc1ccc(OCc2ccc(Cl)nc2)cc1,10,38,2%,102%
Cc1ccc(NC(=O)c2cccc(S(=O)(=O)N3CCc4ccccc4C3)c2)nc1,.,.,7.4µM*,9.3µM*
O=C(COC(=O)c1ccc2ncsc2c1)Nc1cc([N+](=O)[O-])ccc1Cl,.,.,40%,-4%
C=C(C)C1CCC(C)=CC1c1c(O)cc(O)cc1CCCCC (stereo not drawn),-1,35,.,.
CC(=O)Nc1c(O)nc(SCC(=O)Nc2nnc(SCc3ccccc3)s2)[nH]c1=O,7,3,42%,105%
CCOC(=O)C1=C(c2ccccc2)Nc2nc(C)nn2C1c1cccc(OC)c1OC (stereo not drawn),-2,-12,12µM*,9.3µM*
COc1ccccc1NC(=O)CSCC(N)=O,-3,-4,9%,.
CC(=O)N1c2ccc(S(=O)(=O)N3CCC(C(=O)Nc4cccc(Cl)c4)CC3)cc2CC1C (stereo not drawn),14,-8,?,25%
CC(C)c1ccc(CN(C)C(=O)c2ccc(S(=O)(=O)NCc3ccco3)cc2)cc1,.,.,9%,?
O=C(CSc1nnc(CNC(=O)c2c(F)cccc2F)o1)NCc1ccccc1Cl,11,20,-3%,4%
CN(C)c1ccc(CC(=O)c2nc3ccccc3s2)cc1,67*,44*,?,3.3µM*
CCCC(=O)N1CC(=O)Nc2ccc(C)cc2C1c1ccccc1 (stereo not drawn),6,26,-30%,7.4µM*
CCCn1c(SCC(=O)NCc2ccc3c(c2)OCO3)n[nH]c1=O,.,.,-28%,-30%
